Compound activity (PubChem)
Rows were chosen to be rich in hits. Some 2.5% of all compounds tested hit in one or more screens of this group.
NSD2 inh: inhibitors of human histone methyltransferase NSD2. O96028. NSD2 peptide methylation, AlphaScreen, 120 min. inhibition, % at 12.5 µM. 310,000 compounds, 0.54% hits; in the data active means inhibition above about 50%
rRNA inh HTS: inhibits bacterial ribosomal RNA function over humanized ribosomes; E. coli WT GFP vs humanized-ribosome RFP mutants, fluorescence, 24 h; hits give low values; DMSO median 0, no signal -100; GFP signal change (wild-type ribosome), % (test concentration not listed); 350,000 compounds, 1.6% hits; AID 720706;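 active means significant combined selectivity score with lowered wild-type GFP, culture density cut under 30%, mutant RFP and density less affected; inactive means any of these conditions unmet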
CASP6 VEID inh: caspase-6 (human) enzyme inhibition; P55212; inhibition, % at 12.5 µM; purified caspase-6, Z-VEID-R110 cleavage fluorescence; 350,000 compounds, 0.53% hits;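 active means mean inhibition across replicates at least about 35%, with every replicate also reaching that limit, limit read from the data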;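 further: 0% = median of neutral control wells and 100% = no fluorescence left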
AF4-AF9 inh: blocks AF4 peptide binding to human AF9; P42568; AlphaScreen, biotin-AF4 peptide binding to FLAG-AF9; inhibition, % at 10 µM; 350,000 compounds, 0.47% hits; AID 651704;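 active means every replicate reaching a set inhibition limit, whatever the replicate mean, cut at about 25% in these data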;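 further: 0% = plate neutral control median and 100% = total signal loss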
RAD52 inh: RAD52 (human) annealing inhibition; inhibition, % at 18.7 µM; recombinant RAD52 DNA annealing, FRET fluorescence; 360,000 compounds, 0.46% hits; AID 651710; P43351;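 active means every replicate showing at least 50% inhibition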
Target sequence (P43351 whole entry, looked up): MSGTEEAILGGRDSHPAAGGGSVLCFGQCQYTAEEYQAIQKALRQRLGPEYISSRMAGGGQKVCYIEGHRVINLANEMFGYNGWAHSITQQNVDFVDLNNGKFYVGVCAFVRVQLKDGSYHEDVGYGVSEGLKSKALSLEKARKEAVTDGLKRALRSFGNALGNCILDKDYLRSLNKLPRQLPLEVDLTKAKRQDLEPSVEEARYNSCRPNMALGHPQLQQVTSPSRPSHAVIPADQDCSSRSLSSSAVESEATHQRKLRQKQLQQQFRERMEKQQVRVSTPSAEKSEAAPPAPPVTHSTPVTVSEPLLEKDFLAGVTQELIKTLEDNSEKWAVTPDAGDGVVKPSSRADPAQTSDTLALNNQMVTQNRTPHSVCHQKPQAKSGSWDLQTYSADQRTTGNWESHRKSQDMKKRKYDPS
Starred values were filed as active, the others as inactive; i = inactive; ? = inconclusive; / = not tested or not shown.

SMILES	NSD2 inh	rRNA inh HTS	CASP6 VEID inh	AF4-AF9 inh	RAD52 inh
CCOC(=O)C1(C(N)=O)OC1(c1ccc(Cl)cc1)c1ccccc1Cl (centres undefined)	-4.7	-18.7*	2.1	3.7	-14.1
CC(C)(O)C#Cc1cccc(-c2nc(C(=O)N3CCN(Cc4ccccc4)CC3)cc3c2[C@@H](CCO)N(S(=O)C(C)(C)C)C3)c1 (some centres undefined)	/	-0.2	-1.4	-19.5	7.1
CCCN1[C@@H]2Cn3c(ccc(/C=C/c4ccccc4)c3=O)[C@H]1[C@@H](C(=O)NCc1ccccn1)[C@@H]2CO	/	-4.7	1.0	-1.6	-10.8
CC1(C)Cc2ccccc2-c2nc(NCCCO)[nH]c(=O)c21	-1.5	-42.9*	-3.2	?	1.9
O=C(c1cc(O)c(O)c([N+](=O)[O-])c1)c1ccccc1F	/	-43.0	31.2	25.7*	-11.4
CC(C)(C)c1ccc(C(=O)Nn2c(CCC(=O)O)ccc2-c2cccs2)cc1	5.1	-5.6	39.3*	8.0	-26.0
O=C1c2ccccc2[C@@H]2C[C@@H](O)[C@H](Nc3cccc4ccccc34)CCN12	/	-11.8	38.6*	0.1	-16.5
COC(=O)C1=C(C)OC(N)=C(C#N)C1C1CCCCC1 (centres undefined)	/	-20.9*	0.0	4.1	-8.5
O=C(CSc1nc2ncccc2[nH]1)NC1CCCC1	-2.3	11.5	-1.1	39.7*	-13.8
Cc1ccc(NS(=O)(=O)c2ccc3c(c2)NC(=O)CCS3)c(C)c1	3.4	-32.8*	1.2	-5.4	-12.2
COCC(=O)Nc1ccc2c(c1)OC[C@@H](C)N(Cc1cc(F)ccc1F)C[C@H](C)[C@H](OC)CN(C)C2=O	/	-7.0	-2.0	0.5	-0.2
CCCN(CCC)c1nc2ccccc2n2c(C)nnc12	-5.3	/	/	/	/
CCCNC(=O)N1C[C@@H]2[C@H](c3ccccc31)[C@H](CO)N2C(=O)CN1CCOCC1	/	5.8	/	/	-12.1
CC(C)NC(=O)N(C)C[C@@H]1OCCCC[C@@H](C)Oc2ccc(NC(=O)NC3CCCCC3)cc2C(=O)N([C@H](C)CO)C[C@@H]1C	/	0.0	/	/	/
COc1ccc(C(=O)NCC(c2ccco2)N2CCCCC2)cc1S(=O)(=O)Nc1ccc(C)cc1 (centres undefined)	-0.4	2.3	2.4	-1.3	-34.5
CCCCC(NC(=O)Cc1c(C)c2cc3c(-c4ccccc4)coc3c(C)c2oc1=O)C(=O)O (centres undefined)	5.4	-13.6	60.4*	-12.9	-7.0
Cc1cccc(-c2ccc([C@H]3[C@H]4CN(C(=O)c5cccnc5)CCCCN4[C@H]3CO)cc2)c1	/	2.5	-1.7	25.5*	6.4
COc1cc(/C=C2\SC(=Nc3ccc(Cl)c(C(=O)O)c3)NC2=O)c(Br)c(Br)c1O	47.7	13.0	35.4*	2.4	i
O=C(c1ccc(Cl)c(S(=O)(=O)N2CCCCCC2)c1)N1CCN(c2ccccc2O)CC1	0.5	-44.2*	-0.3	2.2	-11.5
O=C1CC2(CCCC2)CC(=O)N1c1ccccc1	0.9	10.7	1.0	-0.7	-10.9
O=C(C1CC1)N1CC(=O)N2[C@H](C1)[C@H](c1ccc(C#CCc3ccccc3)cc1)[C@@H]2CO	/	-1.0	4.3	-0.3	8.2
CSc1ccccc1NC(=O)CSc1n[nH]c(C)c1[N+](=O)[O-]	1.4	-30.1*	-0.6	-4.9	-38.4
C[C@H](CO)N1C[C@H](C)[C@H](CN(C)Cc2ccccc2)OCCCC[C@H](C)Oc2ccc(NS(=O)(=O)c3ccc(F)cc3)cc2C1=O	/	3.1	0.9	37.3*	77.1*
O=C(CNC(=S)N(Cc1ccc(F)cc1)C1CCCCC1)NCC1CCCO1 (centres undefined)	4.3	4.2	0.5	-0.2	-10.9
COc1cccc(/C=N/NC(=O)CCc2ccccc2)c1	1.9	-21.4*	1.0	5.9	-5.1
SMILES	NSD2 inh	rRNA inh HTS	CASP6 VEID inh	AF4-AF9 inh	RAD52 inh
CC(=O)N1c2ccc(S(=O)(=O)N(C)CC(=O)NCc3ccc(C)cc3)cc2CC1C (centres undefined)	-9.4	7.7	71.6*	1.7	-14.7
COc1ccc2c3c(n(C)c2c1)[C@H](CO)N(Cc1ccccc1F)CC31CCN(CC2CC2)CC1	/	0.4	-0.5	40.0*	20.2
COc1ccc2cc(CCNC(=O)c3ccco3)c(=O)[nH]c2c1	-2.2	-15.7	-2.1	-2.2	-14.0
C/C(=N\O)c1cccc(Br)c1	-1.7	-25.2*	-0.5	-7.3	-5.2
CS(=O)(=O)N(CC(=O)N1CCCCCC1)c1cccc(Br)c1	-6.8	/	/	/	/
CCOc1ccccc1NC1=C(Cl)C(=O)N(Cc2ccccc2)C1=O	2.6	/	/	/	/
Cc1ccc(S(=O)(=O)NCC(=O)N2CCC(C)CC2)cc1	/	10.9	0.7	48.4*	-12.7
O=C(Nc1cc(F)ccc1F)N1[C@@H]2CNC[C@H]1C2c1ccc(-c2ccncc2)cc1 (some centres undefined)	/	-1.0	1.8	-1.3	5.2
C[C@@H]1CN([C@H](C)CO)C(=O)Cc2cc(NC(=O)C3CCCCC3)ccc2O[C@@H]1CN(C)C(=O)Nc1ccc2c(c1)OCO2	/	-0.6	0.6	-0.3	16.4
CC(C)C(OC(=O)c1ccccc1)c1nccc2ccccc12 (centres undefined)	1.5	-28.1*	0.8	-4.1	-4.3
C[C@@H]1CCCCO[C@H](CN(C)C(=O)Nc2ccc(F)cc2)[C@@H](C)CN([C@H](C)CO)C(=O)c2cc(NC(=O)Nc3ccccc3)ccc2O1	/	1.4	-2.2	43.2*	17.2
Oc1ccc(Br)cc1C=Nc1ccc(Cl)cc1	-1.6	5.9	-3.8	-2.2	-6.5
O=C(Nc1ccc(Cl)c(Cl)c1)Nc1nccs1	-2.6	-25.6*	-0.6	/	-17.3
Cc1noc(C)c1S(=O)(=O)N(C)C[C@H]1Oc2ccc(NC(=O)NC3CCCCC3)cc2CC(=O)N([C@@H](C)CO)C[C@H]1C	/	2.2	-0.6	-1.9	-3.8
Cc1nc2c(-c3ccc(F)cc3)c(C)[nH]n2c(=O)c1Cl	1.4	-23.1*	-1.3	3.9	-7.2
Brc1ccc(-c2csc(N/N=C/c3ccco3)n2)cc1	2.3	-38.5*	-0.7	10.6	-2.3
CCOC(=O)C1CCN(C(=O)COC(=O)c2ccc([N+](=O)[O-])o2)CC1	45.6	10.6	56.0*	-2.7	-3.5
O=C1N=c2ccccc2=C1c1sc(=S)n(NC(=O)c2ccccc2)c1O	1.7	3.5	-1.9	/	-17.9
COCC#Cc1ccc([C@@H]2[C@H](CO)N3CCCCN(S(=O)(=O)c4ccccc4F)C[C@@H]23)cc1	/	3.8	-1.9	6.8	19.2
CCS(=O)(=O)N1CC2(CN(Cc3ccccc3OC)[C@H](CO)c3c2c2ccc(OC)cc2n3C)C1	/	-4.9	/	1.1	/
C[C@@H]1CN(C)C(=O)Cc2cc(N)ccc2O[C@H]1CN(C)S(C)(=O)=O	/	1.6	/	/	/
CS(=O)(=O)N1C2CN(CC3CC3)CC1C2c1ccc(Br)cc1 (centres undefined)	/	-1.7	/	/	/
Cc1ccc(C(=O)O)cc1N1C(=O)c2cccc3c([N+](=O)[O-])ccc(c23)C1=O	48.9	92.8	41.5*	-12.6	-130.3
O=C1[C@H]2[C@@H](c3ccccc3)N[C@]3(CCCN(CC4CCCCC4)C3=O)[C@H]2C(=O)N1Cc1ccccc1	/	/	40.5*	-0.9	-25.3
NC(=NCCc1c[nH]c2ccccc12)NC(=O)c1ccc(F)cc1	4.0	-32.9*	1.7	19.8	-14.2
